Measured values taken from PubChem BioAssay (Tox21).
Results filed as inconclusive are left out. The source made the active and inactive calls. Unless noted, the call rests on the fitted dose curve.

Experiments:
[1] = qHTS assay to identify small molecule agonists of the sonic hedgehog signaling (Shh) pathway (AID 1259368);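 further: NIH/3T3-derived 3T3Gli1-Luc cells carrying a stable Gli1-driven firefly luciferase reporter; series mostly up to about 92 µM; nearly all actives have a fitted effect of over 15% in size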
Outline: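 Quantitative high-throughput format using a Gli1-driven firefly luciferase reporter line derived from NIH/3T3 cells. After a 24 hr compound treatment at 37 C and 5% CO2, luminescence reported Gli1 response element activity.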

[2] = qHTS assay to identify small molecule antagonists of the sonic hedgehog signaling (Shh) pathway (AID 1259369); further: nearly all actives have a fitted effect of over 45% in size; further: potency means the concentration at half of the fitted maximal effect
Outline: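 Stable Gli1-Luc reporter NIH/3T3 clone; quantitative HTS in stimulated mode with conditioned medium. Luminescence measured after 24hr compound treatment at 37 C.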

[3] = target: Estrogen receptor beta (Homo sapiens) (UniProt Q92731); assay: qHTS assay to identify small molecule agonists of the estrogen receptor beta (ER-beta) signaling pathway (AID 1259377; active means well fitted activation curve with a large enough effect in the signal ratio in the repeat runs, not every such curve was filed as active; the % refers to the signal ratio)
Outline: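 HEK293T ER-beta-UAS-bla; 2% charcoal-stripped FBS; cells pre-incubated 6 hr, compound 16 hr, 37C/5% CO2; LiveBLAzer B/G FRET substrate 2 h RT; fluorescence intensity read.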

[4] = qHTS assay to identify small molecule agonists of the androgen receptor (AR) signaling pathway in the presence of an antagonist - cell viability counter screen (AID 1259379; active means well fitted curve in the direction sought with a large enough effect in the repeat runs; an effect the other way counts as inactive or inconclusive;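 further: MDA-kb2 human breast cancer cells carrying an MMTV luciferase reporter; series mostly up to about 92 µM; nearly all actives have a fitted effect of over 25% in size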)
Outline: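 Nilutamide-containing (3.0uM final) MDA-kb2 cultures, 3,000 cells/well, were treated with compounds across 15 concentrations. After 16 hr at 37C with no CO2, cell viability was determined by CellTiter-Fluor fluorescence in the luciferase assay wells.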

[5] = qHTS assay to identify small molecule agonists of the estrogen receptor beta (ER-beta) signaling pathway - cell viability counter screen (AID 1259380; active means well fitted curve in the direction sought with a large enough effect in the repeat runs; an effect the other way counts as inactive or inconclusive; further: nearly all actives have a fitted effect of over 30% in size)
Outline: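 Steps: plate ER-beta-UAS-bla HEK293T cells, rest 6 hr; add compounds in DMSO; incubate 16 hr at 37C, 5% CO2; add FRET substrate 2 hr; add CellTiter-Glo, wait 30 min at room temperature; read luminescence.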

[6] = target: Androgen receptor (Homo sapiens) (UniProt P10275); assay: qHTS assay to identify small molecule agonists of the androgen receptor (AR) signaling pathway in the presence of an antagonist (AID 1259381); further: nearly all actives have a fitted effect of over 15% in size
Outline: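 Reporter-gene luminescence from MDA-kb2 cells exposed 16hr at 37C (0% CO2) to 15-point compound titrations with 3.0uM final nilutamide as AR antagonist.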

[7] = qHTS assay to identify small molecule antagonists of the estrogen receptor beta (ER-beta) signaling pathway - cell viability counter screen (AID 1259382; active means well fitted curve in the direction sought with a large enough effect in the repeat runs; an effect the other way counts as inactive or inconclusive; further: series mostly up to about 92 µM; nearly all actives have a fitted effect of over 55% in size)
Outline: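 Viability is scored by CellTiter-Glo luminescence (30 min, room temperature) in ER-beta-UAS-bla HEK293T wells already read for reporter fluorescence. Compound exposure lasts 16 hr at 37C alongside 1nM 17-beta-estradiol in charcoal-stripped serum medium.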

[8] = target: Estrogen receptor (Homo sapiens) (UniProt P03372); assay: qHTS assay to identify small molecule agonists of the estrogen receptor alpha (ER-alpha) signaling pathway in the presence of an antagonist (AID 1259383); further: top concentration of the series differs between compounds; nearly all actives have a fitted effect of over 15% in size
Outline: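 Readout was ERE-driven luciferase luminescence in VM7Luc4E2 cells, which express full-length ER-alpha endogenously. Compounds were tested at 15 concentrations for 22hr alongside 10.0nM ICI-182,780 (final concentration).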

[9] = qHTS assay to identify small molecule agonists or antagonists of the thyroid stimulating hormone receptor (TSHR) signaling pathway - wild type cell line counter screen (AID 1259384)
Outline: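 Wild-type HEK293 cells were plated 18 h at 37 C/5% CO2, pin-dosed with compound plus Ro20-1724 medium, held 30 min at room temperature, then given cAMP-d2 and anti-cAMP-cryptate; fluorescence was read after 1 h. Fifteen concentrations, triplicate.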

[10] = target: Estrogen receptor beta (Homo sapiens) (UniProt Q92731); assay: qHTS assay to identify small molecule antagonists of the estrogen receptor beta (ER-beta) signaling pathway (AID 1259378; active means well fitted inhibition curve with a large enough effect in the signal ratio in the repeat runs, not every such curve was filed as active; the % refers to the signal ratio; further: potency means the concentration at half of the fitted maximal effect)
Outline: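 ER-beta-UAS-bla HEK293T (GripTite) cells in 2% charcoal-stripped FBS medium were preincubated 6 hr at 37C, dosed with compound, then stimulated with 1 nM E2 (final) for 16 hr; beta-lactamase reporter read by B/G FRET fluorescence after 2 hr substrate loading.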
On the % scale 0 is the no-effect control and ±100 the full control effect.

Sequence of Estrogen receptor (Homo sapiens) (P03372 whole entry, looked up): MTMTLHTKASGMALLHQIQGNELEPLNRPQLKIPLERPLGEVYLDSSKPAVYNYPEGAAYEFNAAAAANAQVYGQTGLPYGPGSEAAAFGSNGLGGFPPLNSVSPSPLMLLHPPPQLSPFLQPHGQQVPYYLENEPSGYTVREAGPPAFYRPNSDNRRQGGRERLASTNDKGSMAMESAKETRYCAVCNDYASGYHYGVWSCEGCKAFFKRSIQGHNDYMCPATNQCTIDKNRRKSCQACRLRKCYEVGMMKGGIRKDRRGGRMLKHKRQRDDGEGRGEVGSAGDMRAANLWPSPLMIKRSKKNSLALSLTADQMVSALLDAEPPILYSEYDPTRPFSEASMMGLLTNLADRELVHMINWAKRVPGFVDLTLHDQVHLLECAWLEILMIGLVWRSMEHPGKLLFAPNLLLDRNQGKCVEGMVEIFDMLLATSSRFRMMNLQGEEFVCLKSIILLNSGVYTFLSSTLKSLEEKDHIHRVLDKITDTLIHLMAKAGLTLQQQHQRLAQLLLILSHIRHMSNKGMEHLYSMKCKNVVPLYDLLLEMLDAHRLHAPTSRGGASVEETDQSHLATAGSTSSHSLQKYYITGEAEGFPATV
Sequence of Androgen receptor (Homo sapiens) (P10275 whole entry, looked up): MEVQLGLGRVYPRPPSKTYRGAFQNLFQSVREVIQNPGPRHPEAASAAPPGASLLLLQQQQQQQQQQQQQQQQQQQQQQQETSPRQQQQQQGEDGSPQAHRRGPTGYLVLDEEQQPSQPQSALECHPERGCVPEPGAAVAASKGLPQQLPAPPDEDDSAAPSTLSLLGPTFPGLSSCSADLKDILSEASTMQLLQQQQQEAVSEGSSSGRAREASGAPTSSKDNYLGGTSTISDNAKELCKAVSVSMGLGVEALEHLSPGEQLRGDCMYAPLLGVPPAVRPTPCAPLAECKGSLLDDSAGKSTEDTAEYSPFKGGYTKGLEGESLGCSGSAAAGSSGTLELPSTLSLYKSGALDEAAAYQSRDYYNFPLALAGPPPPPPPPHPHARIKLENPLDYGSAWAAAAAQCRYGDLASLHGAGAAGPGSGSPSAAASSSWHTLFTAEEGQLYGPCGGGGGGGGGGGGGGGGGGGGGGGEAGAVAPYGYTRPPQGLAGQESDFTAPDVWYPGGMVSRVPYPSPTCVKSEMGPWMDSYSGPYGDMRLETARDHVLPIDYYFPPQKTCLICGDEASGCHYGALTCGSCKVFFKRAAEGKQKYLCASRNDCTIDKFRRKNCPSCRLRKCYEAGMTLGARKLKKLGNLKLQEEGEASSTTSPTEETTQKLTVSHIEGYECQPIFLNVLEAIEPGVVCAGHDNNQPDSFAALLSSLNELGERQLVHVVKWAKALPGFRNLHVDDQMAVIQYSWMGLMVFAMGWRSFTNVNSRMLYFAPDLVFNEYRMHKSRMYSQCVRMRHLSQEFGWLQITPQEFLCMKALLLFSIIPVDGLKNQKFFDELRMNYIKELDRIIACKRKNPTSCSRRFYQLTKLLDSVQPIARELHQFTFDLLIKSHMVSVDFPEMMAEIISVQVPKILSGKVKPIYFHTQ
Sequence of Estrogen receptor beta (Homo sapiens) (Q92731 whole entry, looked up): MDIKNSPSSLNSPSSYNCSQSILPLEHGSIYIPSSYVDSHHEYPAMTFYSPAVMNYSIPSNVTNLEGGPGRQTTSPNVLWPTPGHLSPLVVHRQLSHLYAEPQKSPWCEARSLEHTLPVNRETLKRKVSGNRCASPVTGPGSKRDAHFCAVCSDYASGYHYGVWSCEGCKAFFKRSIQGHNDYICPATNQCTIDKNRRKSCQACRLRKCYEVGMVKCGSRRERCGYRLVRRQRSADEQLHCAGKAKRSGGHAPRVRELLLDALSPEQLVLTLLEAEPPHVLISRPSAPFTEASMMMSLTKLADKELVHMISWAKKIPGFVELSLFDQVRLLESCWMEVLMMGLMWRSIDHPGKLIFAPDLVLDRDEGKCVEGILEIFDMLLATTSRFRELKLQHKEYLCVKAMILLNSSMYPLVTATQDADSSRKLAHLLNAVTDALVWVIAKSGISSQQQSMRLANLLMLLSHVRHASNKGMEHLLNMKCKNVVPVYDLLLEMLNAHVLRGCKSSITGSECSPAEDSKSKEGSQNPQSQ

O=C(CCOCCOCCOCCOCCC(=O)Nc1c(I)cc(I)c(C(=O)O)c1I)Nc1c(I)cc(I)c(C(=O)O)c1I
inactive: Potency [1] | Potency [2] | outcome [3] | Potency [4] | Potency [5] | Potency [6] | Potency [7] | Potency [8] | outcome [9]

CCCOc1ccccc1-c1nc2n[nH]nc2c(=O)[nH]1
inactive: Potency [1] | Potency [2] | outcome [3] | Potency [4] | Potency [5] | Potency [8] | outcome [9]

CCC(=O)/C=C/c1ccc(OC)cc1
inactive: Potency [1] | Potency [2] | outcome [3] | Potency [4] | Potency [5] | Potency [7]

Nc1cc(C(Cl)=C(Cl)Cl)c(S(N)(=O)=O)cc1S(N)(=O)=O
inactive: Potency [1] | Potency [2] | outcome [3] | Potency [4] | Potency [8] | outcome [9]

CCN(CC)C(=O)c1ccc(O)c(OC)c1
inactive: Potency [1] | Potency [2] | outcome [3] | Potency [4] | Potency [5] | Potency [8] | outcome [9]

COc1cccc(OC)c1
inactive: Potency [1] | Potency [2] | outcome [3] | Potency [10] | outcome [9]

C=CCOCC(O)CS(=O)(=O)O (centres undefined)
inactive: Potency [1] | Potency [2] | outcome [3] | Potency [4] | Potency [5] | Potency [7] | Potency [8] | outcome [9]

CO[Si](OC)(OC)OC
inactive: Potency [1] | Potency [2] | outcome [3] | Potency [4] | Potency [5] | outcome [9]

Cn1cnc2c(=O)[nH]c(N)nc21
inactive: Potency [1] | Potency [2] | outcome [3] | Potency [4] | Potency [5] | Potency [7] | outcome [9]

O=Cc1ccccc1[N+](=O)[O-]
inactive: Potency [1] | Potency [2] | outcome [3] | Potency [4] | Potency [7] | outcome [9]

O=C(O)/C=C/c1ccc(Cn2ccnc2)cc1
inactive: Potency [1] | Potency [2] | outcome [3] | Potency [4] | Potency [5] | Potency [7]

CC(C)(O)Cc1ccccc1
inactive: Potency [1] | Potency [2] | outcome [3] | Potency [4] | Potency [5] | Potency [7] | Potency [8] | outcome [9]

CC(C)(C)CC(C)(C)N
inactive: Potency [1] | Potency [2] | outcome [3] | Potency [10] | Potency [5] | Potency [7] | Potency [8] | outcome [9]

CC(C)[C@H](N)C(=O)OCCOCn1cnc2c(=O)[nH]c(N)nc21
inactive: Potency [1] | Potency [2] | outcome [3] | Potency [4] | Potency [5] | Potency [7] | Potency [8] | outcome [9]

O=c1[nH]c2ccccc2c(=O)n1CCCl
inactive: Potency [1] | Potency [2] | outcome [3] | Potency [4] | Potency [5] | Potency [6] | Potency [7] | outcome [9]

CCC(=O)Nc1cccc(N)c1
inactive: Potency [1] | Potency [2] | outcome [3] | Potency [4] | Potency [5] | Potency [7] | Potency [8] | outcome [9]

Nc1cc(N)cc(C(=O)O)c1
inactive: Potency [1] | Potency [2] | outcome [3] | Potency [4] | Potency [5] | Potency [7] | Potency [8] | outcome [9]

Fc1ccccc1-c1ccccc1
inactive: Potency [1] | Potency [2] | outcome [3] | Potency [4] | Potency [5] | Potency [7] | Potency [8] | outcome [9]

c1cc(CN2CCCCC2)cc(OCCCNc2nc3ccccc3s2)c1
active: Potency [2] 4.73 µM | Potency [10] 23.7 µM
inactive: Potency [1] | outcome [3] | Potency [7] | outcome [9]

CCCCCCOC(=O)CC(CC(=O)OCCCCCC)(OC(=O)CCC)C(=O)OCCCCCC
inactive: Potency [1] | Potency [2] | outcome [3] | Potency [4] | Potency [5] | Potency [6] | Potency [7] | Potency [8] | outcome [9]

CC(C)(O)c1ccccc1
inactive: Potency [1] | Potency [2] | outcome [3] | Potency [4] | Potency [7]

Nc1[nH]c(=O)ncc1F
inactive: Potency [1] | Potency [2] | outcome [3] | Potency [10] | Potency [8]

CCCc1ccccc1O
inactive: Potency [1] | Potency [2] | outcome [3] | Potency [4] | Potency [5] | Potency [7] | outcome [9]

CC(C)(C)C(=O)/C=C/c1ccc(Cl)cc1
inactive: Potency [1] | Potency [2] | outcome [3] | Potency [10] | Potency [7] | Potency [8] | outcome [9]

CC1=CC(=O)CCC1
inactive: Potency [1] | Potency [2] | outcome [3] | Potency [4] | Potency [7] | outcome [9]

Cc1nccn1CC1CCc2c(c3ccccc3n2C)C1=O (centres undefined)
inactive: Potency [1] | Potency [2] | outcome [3] | Potency [4] | Potency [7] | outcome [9]

CC(=O)N[C@@H](CCC(N)=O)C(=O)O
inactive: Potency [1] | Potency [2] | outcome [3] | Potency [4] | Potency [7] | Potency [8]

NC(=S)Nc1cccc2ccccc12
inactive: activity change [1] -0.099% [at 8.39 µM, active compounds read high] | activity change, negative = inhibition [2] 0.0462% [at 8.39 µM] | activation [3] -0.309% [at 8.39 µM] | activity, negative = inhibition [10] -5.64% [at 8.39 µM] | activity change, negative = cytotoxicity [5] -0.0461% [at 8.39 µM] | activity change, negative = cytotoxicity [7] 8.83% [at 8.39 µM] | cAMP activity change [9] 4.82% [at 8.39 µM]

COC[C@H](c1ccc(C(F)(F)F)cc1)N1CCN(C2(C)CCN(C(=O)c3c(C)ncnc3C)CC2)C[C@H]1C
inactive: Potency [1] | Potency [2] | outcome [3] | Potency [4] | Potency [7] | outcome [9]
